Results filed as inconclusive are left out. The source made the active and inactive calls. Calls come from the whole dose curve; as a rule, active = well fitted curve in the direction sought with a large enough effect; inconclusive = small, poorly fitted or top-dose-only effect, or another doubt; inactive = no such curve, though single readings can be large; an effect the other way counts as inactive or inconclusive. Where a SMILES comes first, the peptide text is derived from it. [ ]: non-standard residue; d: D form. ξ: configuration not given here. ξTyr(βOH) = NC(C(=O)O)C(O)c1ccc(O)cc1
How the values were obtained:
[1] = molecular target: Calcium and integrin-binding protein 1 (Homo sapiens) (UniProt Q99828); assay: Primary qHTS for Identification of Calcium Integrin Binding Protein 1 (CIB1) Competitor (AID 1508620);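 note: GST tagged CIB1 binding a fluorescein labelled alphaIIb integrin peptide tracer; top concentration of the series differs between compounds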
Calcium and integrin-binding protein 1 (Homo sapiens), sequence (Q99828 whole entry, looked up): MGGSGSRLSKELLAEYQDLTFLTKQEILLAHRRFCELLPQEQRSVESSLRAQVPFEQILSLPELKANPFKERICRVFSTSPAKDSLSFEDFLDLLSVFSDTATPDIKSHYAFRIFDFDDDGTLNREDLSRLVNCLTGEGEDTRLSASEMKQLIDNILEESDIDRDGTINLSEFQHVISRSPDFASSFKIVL
Outline: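 Fluorescence polarization competition: GST-tagged CIB1 (1 uM final) preincubated with compound 15 min at room temperature, then FITC-labelled alphaIIb peptide (100 nM final) added. After 15 min at room temperature, polarization read at Ex 480/Em 540.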

[2] = Primary qHTS for inhibitors of nuclear receptor binding SET domain protein 2 (NSD2) in an isogenic RCH-ACV NSD2 p.E1099K mutant (9B) (AID 1645876); note: nearly all actives have a fitted effect of over 70% in size
[3] = Primary qHTS for inhibitors of nuclear receptor binding SET domain protein 2 (NSD2) in an RCH-ACV wild type WT cells (2C) (AID 1645877); note: nearly all actives have a fitted effect of over 70% in size
% is set by controls: 0 for no effect and ±100 for the full control effect.

C=C1CC[C@]2(C(=O)O[C@@H]3O[C@H](CO)[C@@H](O)[C@H](O)[C@H]3O)CC[C@]3(C)C(=CCC4[C@@]5(C)C[C@H](O)[C@@H](O[C@@H]6O[C@H](C(=O)O)[C@@H](O)[C@H](O)[C@H]6O)[C@](C)(C=O)C5CC[C@]43C)C2C1 (some centres not stated)
inactive: Potency [1] | activity change, negative = viability loss [2] -1.03% [at 9.23 µM] | activity change, negative = cell killing [3] -2.63% [at 9.23 µM]

CC1(C)C=Cc2c(ccc3c2[N+]([O-])=C2C3(O)CC34NC(=O)C5(CCCN5C3=O)CC4C2(C)C)O1 (configuration not stated)
inactive: Potency [1] | Potency [2] | Potency [3]

COc1cc(/C=C/C(=O)O[C@@H]2O[C@H](CO)[C@@H](O)[C@H](O)[C@H]2O)ccc1O
inactive: Potency [1] | Potency [2] | Potency [3]

C[C@@H]1O[C@@H](O[C@H]2[C@@H]3C=CO[C@@H](O[C@@H]4O[C@H](CO)[C@@H](O)[C@H](O)[C@H]4O)[C@@H]3[C@@]3(CO)O[C@@H]23)[C@H](OC(=O)/C=C/c2ccc(O)cc2)[C@H](O)[C@H]1O
inactive: Potency [1] | Potency [2] | Potency [3]

COc1cc([C@H]2OC[C@](O)(Cc3ccc(O[C@@H]4O[C@H](CO)[C@@H](O)[C@H](O)[C@H]4O)c(OC)c3)[C@@H]2CO)ccc1O
inactive: Potency [1] | Potency [2] | Potency [3]

C[C@H]1[C@@H](O)[C@H](O)C2[C@]3(C)C([C@@H](O)[C@H]4OC(=O)[C@@H]1[C@@]24C)[C@](C)(O)C=C[C@H]3O[C@@H]1O[C@H](CO)[C@@H](O)[C@H](O)[C@H]1O (some centres not stated)
inactive: Potency [1] | Potency [2] | Potency [3]

C=CCc1cc(OC)c(OC(C)C(O)c2ccc(O)c(OC)c2)c(OC)c1 (configuration not stated)
inactive: Potency [1] | Potency [2] | Potency [3]

C=CC1(C)CC2CCC3C(C)(C(=O)O)CCCC3(C)C2=CC1=O (configuration not stated)
inactive: Potency [1] | Potency [2] | Potency [3]

COc1cc(CCCO)ccc1O[C@@H]1O[C@H](CO)[C@@H](O)[C@H](O)[C@H]1O
inactive: Potency [1] | Potency [2] | Potency [3]

C[C@@H]1O[C@@H](O[C@H]2[C@H](Oc3cc(O)c(C(=O)CCc4ccc(O)cc4)c(O)c3)O[C@H](CO)[C@@H](O)[C@@H]2O)[C@H](O)[C@H](O)[C@H]1O
inactive: Potency [1] | Potency [2] | Potency [3]

CC(C)=CCC(O)[C@](C)(O)C1[C@H](O)C[C@@]2(C)C3CC=C4C(C[C@H](O)[C@@H](O[C@@H]5O[C@H](CO)[C@@H](O)[C@H](O)[C@H]5O)C4(C)C)[C@]3(C)C(=O)C[C@]12C (some centres not stated)
inactive: Potency [1] | Potency [2] | Potency [3]

CC(=O)OCC1=CCC2C(C)(C)CCCC2(C)C12CCC(C)(CC(=O)O)O2 (configuration not stated)
inactive: Potency [1] | Potency [2] | Potency [3]

CC(=O)OC1C(C)C2C(OC3OC(CO)C(O)C(O)C3O)OC=C(C(=O)O)C2C1OC(=O)c1ccccc1 (configuration not stated)
inactive: Potency [1] | Potency [2] | Potency [3]

CC1=C(CCC(C)O[C@@H]2O[C@H](CO)[C@@H](O)[C@H](O)[C@H]2O)C(C)(C)CC(O)C1 (some centres not stated)
inactive: Potency [1] | Potency [2] | Potency [3]

OCC1OC(Oc2cc(O)cc(/C=C/c3ccc(OC4OC(CO)C(O)C(O)C4O)cc3O)c2)C(O)C(O)C1O (configuration not stated)
inactive: Potency [1] | Potency [2] | Potency [3]

C[C@@H]1O[C@@H](O[C@H]2[C@H](O)[C@@H](O)[C@H](OC(=O)[C@]34CCC(C)(C)C[C@H]3C3=CCC5[C@@]6(C)CC[C@H](O[C@@H]7O[C@H](C(=O)O)[C@@H](O)[C@H](O)[C@H]7O)C(C)(C)C6CC[C@@]5(C)[C@]3(C)CC4)O[C@@H]2CO)[C@H](O)[C@H](O)[C@H]1O (some centres not stated)
inactive: Potency [1] | activity change, negative = viability loss [2] -5.91% [at 9.23 µM] | activity change, negative = cell killing [3] -1.6% [at 9.23 µM]

CC(=O)O[C@@H]1[C@H](OC(C)=O)C[C@@]2(C)C(CC[C@@H](C)[C@]23Cc2c(O)cc4c(c2O3)CN([C@@H](CCC(=O)O)C(=O)O)C4=O)C1(C)C (some centres not stated)
inactive: Potency [1] | Potency [2] | Potency [3]

C=CCC1=C[C@]2(OC)[C@H](C)[C@@H](c3ccc(OC)c(OC)c3)O[C@]2(OC)CC1=O
inactive: Potency [1] | Potency [2] | Potency [3]

COC(=O)C(CC1(O)c2ccccc2N2C(=O)C(CC(C)C)NC21)n1cnc2ccccc2c1=O (configuration not stated)
inactive: Potency [1] | Potency [2] | Potency [3]

CC1=CC(=O)CC(C)(C)C1/C=C/C(C)OC1OC(COC2OCC(O)C(O)C2O)C(O)C(O)C1O (configuration not stated)
inactive: Potency [1] | Potency [2] | Potency [3]

COc1ccc(C2(O)c3c(ccc4c3OC(C)(CCC=C(C)C)C=C4)NC(=O)C2OC)cc1 (configuration not stated)
inactive: Potency [1] | Potency [2] | Potency [3]

CC1=CC(=O)C2C(C)(C)CCC[C@]2(C)[C@H]1CC[C@H](C)CC(=O)O (some centres not stated)
inactive: Potency [1] | Potency [2] | Potency [3]

O=C1C[C@@]2(C(=O)N1)C(=O)N(Cc1ccc(Br)cc1F)C(=O)c1cccn12
inactive: Potency [1] | Potency [2] | Potency [3]

CC[C@H]1OC(=O)[C@H](C)C(=O)[C@H](C)[C@@H](OC2O[C@H](C)C[C@H](N(C)C)[C@H]2O)[C@@H](C)C[C@@H](C)C(=O)/C=C/[C@]1(C)O (some centres not stated)
inactive: Potency [1] | Potency [2] | Potency [3]

C[C@@H]1CC[C@]2(C(=O)O)CC[C@]3(C)C(=CCC4[C@@]5(C)C[C@@H](O)[C@@H](O)C(C)(C)C5CC[C@]43C)C2[C@]1(C)O (some centres not stated)
inactive: Potency [1] | Potency [2] | Potency [3]

COc1ccc(/C=C/C(N)=O)cc1OC
inactive: Potency [1] | Potency [2] | Potency [3]

C[C@@H]1O[C@@H](O[C@H]2[C@H](O[C@H]3[C@H](O[C@H]4CC[C@@]5(C)C(CC[C@]6(C)C5CC=C5[C@@H]7CC(C)(C)CC(=O)[C@]7(C)CC[C@]56C)[C@@]4(C)CO)O[C@H](C(=O)O)[C@@H](O)[C@@H]3O)O[C@H](CO)[C@H](O)[C@@H]2O)[C@H](O)[C@H](O)[C@H]1O (some centres not stated)
inactive: Potency [1] | outcome [2] inactive [at 9.23 µM] | outcome [3] inactive [at 9.23 µM]

CC1(C(=O)O)CC[C@]2(C(=O)OC3OC(CO)C(O)C(O)C3O)CC[C@]3(C)C(=CCC4[C@@]5(C)CC[C@H](OC6OCC(O)C(O)C6OC6OC(CO)C(O)C(O)C6O)C(C)(C)C5CC[C@]43C)C2C1 (some centres not stated)
inactive: Potency [1] | activity change, negative = viability loss [2] -7.26% [at 9.23 µM] | activity change, negative = cell killing [3] -0.731% [at 9.23 µM]

OC[C@H]1O[C@@H](OCc2ccccc2)[C@H](O[C@@H]2OC[C@@H](O)[C@H](O)[C@H]2O)[C@@H](O)[C@@H]1O
inactive: Potency [1] | Potency [2] | Potency [3]

CC(C)C1NC(=O)CNC(=O)C2CCCN2C(=O)C(Cc2c[nH]c3ccccc23)NC(=O)CNC(=O)C(C(O)c2ccc(O)cc2)NC(=O)CNC1=O (configuration not stated) (cyclo(G[ξTyr(βOH)]GWPGV); configuration not given here)
inactive: Potency [1] | Potency [2] | Potency [3]

C[C@@H]1C[C@@H](O)[C@@]2(CO)C(CO)=CCC[C@@H]2[C@@]12C[C@@H](c1ccoc1)OC2=O
inactive: Potency [1] | Potency [2] | Potency [3]

COC(=O)C1=COC(OC2OC(CO)C(O)C(O)C2O)C2C(C)CC(=O)C12O (configuration not stated)
inactive: Potency [1] | Potency [2] | Potency [3]

NC(Cc1c[nH]c2ccc(O)cc12)C(=O)O (configuration not stated)
inactive: Potency [1] | Potency [2] | Potency [3]

COc1c2ccoc2nc2c(OC)c(O[C@@H]3O[C@@H](C)[C@H](O)[C@@H](O[C@@H]4O[C@H](CO)[C@@H](O)[C@H](O)[C@H]4O)[C@H]3OC(C)=O)ccc12
inactive: Potency [1] | Potency [2] | Potency [3]

CC1(C)CC[C@]2(C(=O)O)CC[C@]3(C)C(=CCC4[C@@]5(C)C[C@@H](O)[C@H](O)[C@@](C)(CO)C5CC[C@]43C)C2C1 (some centres not stated)
inactive: Potency [1] | Potency [2] | Potency [3]

CC1(C)CC[C@]2(C(=O)O[C@@H]3O[C@H](CO)[C@@H](O)[C@H](O)[C@H]3O)CC[C@]3(C)C(=CCC4[C@@]5(C)CC[C@H](O[C@@H]6O[C@H](C(=O)O)[C@@H](O[C@@H]7O[C@H](CO)[C@@H](O)[C@H](O)[C@H]7O)[C@H](O)[C@H]6O[C@@H]6O[C@H](CO)[C@@H](O)[C@H](O)[C@H]6O)C(C)(C)C5CC[C@]43C)C2C1 (some centres not stated)
inactive: Potency [1] | activity change, negative = viability loss [2] 4.56% [at 9.23 µM] | activity change, negative = cell killing [3] 4.58% [at 9.23 µM]

O=C(/C=C/c1ccccc1)O[C@@H]1[C@@H](CO)O[C@@](CO)(O[C@H]2O[C@H](CO)[C@@H](O)[C@H](O)[C@H]2O)[C@H]1O
inactive: Potency [1] | Potency [2] | Potency [3]

COc1c(O[C@@H]2O[C@H](CO)[C@@H](O)[C@H](O)[C@H]2O)c(CCC(=O)O)cc2ccoc12
inactive: Potency [1] | Potency [2] | Potency [3]

CC(CCc1ccc(O)cc1)O[C@@H]1O[C@H](CO[C@@H]2OC(CO)[C@H](O)[C@H]2O)[C@@H](O)[C@H](O)[C@H]1O (some centres not stated)
inactive: Potency [1] | Potency [2] | Potency [3]

C[C@@H]1O[C@@H](O[C@H]2[C@@H]3C=CO[C@@H](O[C@@H]4O[C@H](CO)[C@@H](O)[C@H](O)[C@H]4O)[C@@H]3[C@@]3(CO)O[C@@H]23)[C@H](O)[C@H](OC(=O)/C=C/c2ccc(O)c(O)c2)[C@H]1O
inactive: Potency [1] | Potency [2] | Potency [3]

OC[C@H]1O[C@@H](OCc2ccccc2)[C@H](O)[C@@H](O)[C@@H]1O
inactive: Potency [1] | Potency [2] | Potency [3]

CC1(C)CC[C@]2(C(=O)O[C@@H]3O[C@H](CO)[C@@H](O)[C@H](O)[C@H]3O)CC[C@]3(C)C(=CCC4[C@@]5(C)C[C@@H](O)[C@H](O)[C@@](C)(CO)C5[C@H](O)C[C@]43C)C2C1 (some centres not stated)
inactive: Potency [1] | Potency [2] | Potency [3]

C=C[C@@]1(C)CCC2=C([C@H]1OC(C)=O)[C@H](OC(C)=O)CC1[C@](C)(C(=O)OC)CC[C@H](OC(C)=O)[C@]21C (some centres not stated)
inactive: Potency [1] | Potency [2] | Potency [3]

C[C@@H]1O[C@@H](O[C@H]2[C@H](O)[C@@H](O[C@@H]3O[C@H](CO)[C@H](O)[C@H](O)[C@H]3O)[C@H](O[C@H]3CC[C@@]4(C)C(CC[C@]5(C)C4CC=C4[C@@H]6CC(C)(C)CC[C@]6(C(=O)O[C@@H]6O[C@H](CO)[C@@H](O)[C@H](O)[C@H]6O)CC[C@]45C)C3(C)C)O[C@@H]2C(=O)O)[C@H](O)[C@H](O)[C@H]1O (some centres not stated)
inactive: Potency [1] | activity change, negative = viability loss [2] 0.405% [at 9.23 µM] | outcome [3] inactive [at 9.23 µM]
